# In the library only some 2.5% were active in any assay of this set; here they are far more common.
# ATG4B inhibitor: blocks human ATG4B protease cleavage of LC3 substrate; ATG4B cleavage of LC3-PLA2, NBD-HPC fluorescence, 1 h; inhibition, % at 8.33 µM; Q9Y4P1; hit rate 0.51% among 340,000; in the data active = inhibition above about 40%
# Target sequence (Q9Y4P1 whole entry, looked up): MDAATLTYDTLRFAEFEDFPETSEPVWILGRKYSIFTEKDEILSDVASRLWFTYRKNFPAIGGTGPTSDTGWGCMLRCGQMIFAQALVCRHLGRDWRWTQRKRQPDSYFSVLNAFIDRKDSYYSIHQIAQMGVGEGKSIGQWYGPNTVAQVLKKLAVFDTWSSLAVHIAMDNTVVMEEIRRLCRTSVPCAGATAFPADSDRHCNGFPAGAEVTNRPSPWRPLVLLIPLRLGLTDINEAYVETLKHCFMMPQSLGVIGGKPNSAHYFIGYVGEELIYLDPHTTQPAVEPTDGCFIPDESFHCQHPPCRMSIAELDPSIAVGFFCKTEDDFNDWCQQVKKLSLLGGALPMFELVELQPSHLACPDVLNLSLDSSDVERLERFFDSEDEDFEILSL
# Efflux pump mplx: antifungal efflux pump inhibition, Nile Red retention. S. cerevisiae Candida pump triplex. inhibition, % at 10 µM. hit rate 0.44% among 330,000. AID 485275;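 active = plate passing quality check with inhibition over a set limit, or well fluorescence over plate mean plus 4 SD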;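 also: Nile Red retained in pooled yeast measured as flow cytometry median fluorescence; 0% = buffer negative control and 100% = Enniatin B positive control; higher means more Nile Red kept so more efflux inhibition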
# SUMO Mot1 rescue: blocks SUMOylation pathway, rescuing yeast Mot1-301 growth | S. cerevisiae Mot1-301 growth rescue, ATP luminescence, 38.5C; percent above DMSO median, 100 means doubled | growth rescue, % at 18.8 µM | hit rate 1% among 320,000 | AID 2716;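 active = every valid replicate shows activation above 250% relative to neutral control wells; inactive = the rest, any valid replicate at or below 250%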;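 also: OY570 slx delta 5 strain wells were the positive control but not used for scaling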
# AI-2 QS modul: modulators of Vibrio harveyi AI-2 quorum sensing system; Vibrio harveyi JMH597 AI-2 luminescence/OD600 ratio, 9 h; stronger effect = lower value; strain lacks LuxN and CqsS sensors; 0 = neutral-control median; activity change, % at 7.5 µM; hit rate 0.4% among 300,000; AID 2094; in the data active = activity change below about -75%, passing the limit was not always enough; inconclusive = no clear call, values can overlap the other calls;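 also: luminescence divided by OD600 gain over 9 h not by final OD600 alone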
# V-ATPase pH: regulators of yeast V-ATPase proton transport; response, % at 10 µM; hit rate 0.37% among 350,000; S. cerevisiae, pHLuorin cytosolic pH fluorescence; in the data active = response mostly above about 7.3%, no sharp cut-off; inactive = mostly below about 5.4%; also: actives read high
# * hit, by the source's call; u = inconclusive; x = no result shown.
SMILES,ATG4B inhibitor,Efflux pump mplx,SUMO Mot1 rescue,AI-2 QS modul,V-ATPase pH
CC(C)c1onc(C(=O)NCc2ccc(F)cc2)c1[N+](=O)[O-],4.8,-0.3,286.1*,-2.7,0.6
COc1ccc(C(=O)Nc2cccc3nc(C)ccc23)cc1OC,3.8,-0.1,548.7*,0.9,2.3
CS(=O)(=O)Nc1ccc2c(c1)nc1n2CCOC1,-5.0,-0.2,-0.3,4.4,20.2*
Cc1cc(S(=O)(=O)N2CCCCC2CCNC(=O)C(=O)NCCN2CCOCC2)ccc1F (stereo not given),x,x,x,x,-0.4
COc1ccc(CC(=O)Nc2ccncc2Cl)cc1,-3.0,-0.2,32.5,32.3,-1.1
CN(C)CCNC(=O)c1ccc2c(c1)NC(=O)c1ccccc1S2,-2.9,0.0,335.7*,8.3,3.7
CCCCCCCCCCCCCCCC[n+]1cccc2ccccc21,51.4*,1.1*,-46.9,x,10.5
CCn1c(SCC(=O)N/N=C\c2ccccc2OCC(=O)O)nnc1-c1ccc(Cl)cc1,6.3,-0.1,34.1,5.6,1.0
COc1ccc(NC(=O)CN2CCC(C(=O)c3ccc(F)cc3)CC2)c(OC)c1,-3.6,0.2,1.4,18.3,6.0
NNC(=O)c1[nH]c(-c2ccccc2)cc1-c1ccccc1,-4.6,0.6,-5.3,6.8,-2.4
O=C1C=C(Nc2ccc(Cl)cc2)C(=O)N1c1ccc(Cl)cc1,7.0,-0.3,222.8,5.0,-18.0
CCN(CC)c1ccc(/C=C/C(=O)C2C(=O)C=C(C)OC2=O)cc1 (stereo not given),-1.0,7.6*,-17.1,10.0,1.6
O=C(c1cc(Cl)cc(Cl)c1)N1CCOCC1,8.9,0.0,-22.1,13.1,-1.1
CCCCNC(=O)C1CCN(Cc2ccccn2)CC1,-8.8,0.0,303.0*,14.3,2.4
CCN(C(=O)CSc1nc2ccc([N+](=O)[O-])cc2s1)c1c(N)n(Cc2ccccc2)c(=O)[nH]c1=O,-1.1,x,x,x,2.8
CC1(C)C(=O)Nc2ccccc2N1C(=O)CN1C(=O)NC(CCc2ccccc2)C1=O (stereo not given),-1.9,0.0,345.0*,21.8,6.5
CCN(CC)CCCn1c(C)cc2c(c1=O)C(c1cccc(Cl)c1)C(C#N)=C(N)O2 (stereo not given),8.7,x,x,x,36.0*
CCn1cc(C(=O)N2CCCC2)c(=O)c2cc(S(=O)(=O)N3CC(C)CC(C)C3)ccc21 (stereo not given),0.8,0.1,302.5*,x,-2.0
COCCn1c(=S)[nH]c2cc(C(=O)N3CCc4ccccc43)ccc2c1=O,19.1,-0.7,247.2,-77.6*,-2.1
O=c1c2cc(Cl)ccc2nc(-c2ccc([N+](=O)[O-])cc2)n1O,0.7,-0.1,-6.5,-82.9*,10.3
COc1ccccc1CNC(=O)CSc1ccc(-c2ccccn2)nn1,-6.8,0.0,342.8*,33.2,-3.8
CCn1c(Cc2ccc(OC)cc2)nnc1SCC(=O)Nc1nc2ccccc2s1,0.8,0.0,47.0,8.1,-0.1
COc1ccccc1/C=C/C=C1N=C(/C=C/c2ccc(Cl)cc2)OC/1=O,2.5,0.5,3.1,20.5,-2.1
COc1ccc(NS(=O)(=O)c2cccc(NC(=O)COc3ccc(OC)cc3)c2)cc1,-9.6,-0.2,-7.6,-83.3*,-2.1
CCCC(=O)Nc1nc2c(C)c(Cl)ccc2s1,12.8,-0.1,37.3,12.5,3.2
SMILES,ATG4B inhibitor,Efflux pump mplx,SUMO Mot1 rescue,AI-2 QS modul,V-ATPase pH
CC(C)c1ccc(OCCCCN2CCCCC2)cc1,-7.0,0.0,351.6*,16.9,-0.7
O=C(COc1ccc2c(c1)oc(=O)c1ccccc12)NC(Cc1ccc(Cl)cc1)C(=O)O (stereo not given),-32.7,0.2,12.2,20.8,-0.6
CCOC(=O)c1sc(NC(=O)CSC(=S)N2CCN(C)CC2)nc1C,15.1,0.1,18.7,13.2,0.7
O=C(N/N=C/c1ccco1)C1CC1c1ccccc1 (stereo not given),4.6,-1.7,432.3,-85.5*,-1.7
Fc1ccc(CSc2nnc(-c3ccncc3)o2)cc1,-3.1,0.0,-10.3,-78.0*,-1.3
O=C(Cc1ccc(Cl)cc1)NNC1CC(=O)N(c2ccc3ccccc3c2)C1=O (stereo not given),3.9,0.2,289.0*,22.7,0.4
Cc1c(Cl)ccc2sc(NC(=O)CN3C(=O)c4ccccc4C3=O)nc12,0.5,0.3,10.1,-94.8*,-0.1
O=C(Nc1ccc(Br)cc1)C1CCCC1,7.7,0.3,333.1*,27.6,-0.9
CCCCn1c(N)c(N(CC(C)C)C(=O)CCC2CCCCC2)c(=O)[nH]c1=O,-0.2,-0.3,0.7,11.4,-0.5
O=C(NCCc1ccccc1)c1cccc([N+](=O)[O-])c1,-13.9,0.2,514.0*,25.4,2.3
NC(=O)CN1CCOCCOCCN(CC(N)=O)CCOCCOCC1,1.6,-0.1,2.1,10.8,-0.3
CC(NC(=S)NCc1ccc(F)cc1)C12CC3CC(CC(C3)C1)C2 (stereo not given),26.6,0.5,16.3,37.6,1.9
C#C[C@]1(O)CC[C@H]2[C@@H]3CCC4=C(CCC(=O)C4)[C@H]3CC[C@@]21C,-2.7,0.1,-8.4,15.6,-3.6
CC(C)c1ccc(NS(=O)(=O)c2ccc(Cl)nc2)cc1,-0.4,0.3,24.0,-92.4*,-0.9
O=C(c1cccs1)N1C[C@H](O)[C@@H](n2cc(-c3ccc(F)cc3)nn2)C[C@@H]1c1ccccc1,x,x,x,x,3.2
CCC(C(=O)NCCc1c[nH]c2ccc(C)cc12)c1ccccc1 (stereo not given),-3.9,0.0,-10.3,-5.5,-4.6
CCc1noc(C)c1C(=O)OCC(=O)c1ccc(NC(C)=O)cc1F,7.3,0.0,-12.3,x,16.6*
CN(C)CCCNc1cc(C(C)(C)C)nc2c(-c3ccccc3)cnn12,1.0,0.0,267.3*,10.8,0.6
Cc1cc(C(=O)COC(=O)c2ccc(F)cc2F)c(C)n1C1CC1,-6.8,-0.4,16.0,x,-0.6
CCOC(=O)c1c2ccccc2[n+]([O-])n1[C@@H](C)C(N)=O,-1.1,0.1,-6.2,1.9,-0.6
O=C(O)c1ccc(CSc2nnc(-c3ccccc3Br)o2)cc1,-2.2,0.2,-20.4,29.3,-1.8
O=C(Nc1ccc(Cl)cn1)Nc1ccc(Cl)cn1,-7.1,-0.2,0.5,10.8,-2.9
Cc1cc(N2CCN(C)CC2)nc2ccc(NC(=S)N3CCN(c4ccc(Cl)cc4)CC3)cc12,-6.8,0.3,539.2*,5.6,0.5
COc1ccc(OCCCC(=O)Nc2ccc3c(c2)OCO3)cc1,1.3,-0.3,13.3,29.6,15.9*
Cc1ccc(S(=O)(=O)CCC(=O)OCc2nnc(-c3ccc([N+](=O)[O-])cc3)o2)cc1,-6.6,x,x,x,5.3
C/C(=C\C(=O)OCCCCCCCCC(=O)O)C[C@@H]1OC[C@H](C[C@@H]2O[C@H]2[C@@H](C)[C@H](C)O)[C@@H](O)[C@H]1O,-6.5,0.1,53.7,-172.6*,5.8
COc1cccc(OC)c1C(=O)Nc1ccc(C(=O)NCc2ccccc2)cc1,-3.6,0.0,-2.8,36.6,-2.4
CCN1/C(=C/C=C/c2oc3ccc4ccccc4c3[n+]2CC)Oc2ccc3ccccc3c21,91.0*,0.0,30.5,25.3,x
CC(=O)Nc1ccc(Oc2ccc([N+](=O)[O-])cc2Cl)cc1,-7.1,0.0,-12.7,17.5,-1.6

# High-throughput results: PubChem BioAssay, several laboratories
